# An excerpt weighted towards active compounds, which were near 9.3% of everything screened.
# M1 ag = M1 muscarinic receptor agonists, primary screen, CHO-M1 cells, Fluo-4 calcium, agonist mode; Muscarinic acetylcholine receptor M1; Fluo-4 calcium fluorescence; stronger effect = higher value; B-score at 10 µM; actives 3% (n = 64,000); AID 626, 2007;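 active = fluorescence rise, raw or as B-score row- and column-corrected plate score, outside the 99.7% band of its plate's samples, either direction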
# NADH coupling = inhibitors of PK/LDH coupling enzymes, profiling panel, artefact control, biochemical, MLSMR library; actives 0.02% (n = 65,000); IC50, µM (top dose mostly 10 µM), without a hit: top-dose inhibition; coupled PK/LDH NADH assays, four targets;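 active = single-dose screening hits from any of four coupled enzyme assays that gave an IC50 when retested across doses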;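 also: the DPM-DC format reads NADH fluorescence rather than 340 nm absorbance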
# Fluor 339 460 = intrinsic fluorescence of library compounds, ex339/em460 – biochemical, MLSMR library, data from DPM-DC assay, artefact control, profiling panel. compound autofluorescence, ex339/em460 nm, NADH buffer; stronger effect = higher value; 1 = no-compound wells, NADH background. fluorescence fold increase at 10 µM. actives 5.5% (n = 65,000). AID 709, 2007;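 active = at 10 µM, mean starting fluorescence two-fold or more over control wells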;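 also: signal is the first read of a kinetic run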
# M1 antagonist = antagonists of rat M1 muscarinic receptor; CHO-M1 cells, Fluo-4 calcium, ACh EC80 antagonist mode; stronger effect = lower value; B-score at 10 µM; actives 3.4% (n = 64,000); AID 628, 2007;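 active = calcium fluorescence response, raw or row-and-column corrected B-score, differing from the plate sample mean either way at a set confidence level, mostly lower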
# Target sequence (P08482 whole entry, looked up): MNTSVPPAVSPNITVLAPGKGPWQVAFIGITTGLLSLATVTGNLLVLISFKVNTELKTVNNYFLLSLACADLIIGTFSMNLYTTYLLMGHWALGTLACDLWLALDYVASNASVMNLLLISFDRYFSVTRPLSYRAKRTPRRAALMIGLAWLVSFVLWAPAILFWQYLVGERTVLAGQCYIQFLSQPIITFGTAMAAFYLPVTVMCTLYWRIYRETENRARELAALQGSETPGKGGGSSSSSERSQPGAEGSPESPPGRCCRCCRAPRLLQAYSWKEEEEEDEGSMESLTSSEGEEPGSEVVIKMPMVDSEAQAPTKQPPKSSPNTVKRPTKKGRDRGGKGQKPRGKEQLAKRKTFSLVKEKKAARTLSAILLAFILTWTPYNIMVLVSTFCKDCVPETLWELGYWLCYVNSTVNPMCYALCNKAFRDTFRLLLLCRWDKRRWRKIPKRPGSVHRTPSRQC
# Htt clearance = clearance of mutant huntingtin inclusions, primary screen, imaging, HeLa Exon1htt(103Q)mCFP, confocal imaging; aggregate imaging; zero = plate's median compound well; inhibition, % at 1.5 µM; actives 0.42% (n = 47,000); AID 853, 2007;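 active = inhibition of aggregate fluorescence above about 70%, also judged a hit by eye on the cell image, limit read from the data, passing the limit was not always enough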;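 also: cells exposed to compound for three days before fixation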
# Abs 340nm = compound light absorbance at 340 nm, profiling panel, artefact control, biochemical, MLSMR library, data from PS, PMK, MK assays | compound absorbance at 340 nm, fold over control | fold change at 10 µM | 65,000 tested, under 10 active;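 active = at 10 µM dose, initial 340 nm absorbance at least 2 fold that of control wells; inactive = change under 2 fold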;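 also: initial absorbance extrapolated from kinetic A340 decline of NADH oxidation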
# * marks the source's active call; other numbers are inactive results; u = inconclusive; x = no result given.
SMILES,M1 ag,NADH coupling,Fluor 339 460,M1 antagonist,Htt clearance,Abs 340nm
Clc1ccc2oc(-c3ccccc3)nc2c1,x,2%,1.1,x,x,1
CCn1c(=O)c2cc(C(=O)N3CCCC3)sc2c2ccccc21,0.58,2%,2.1*,-2.1,x,1.2
COc1ccc(Cn2nc(C)n(N(C)c3ncc(C(F)(F)F)cc3Cl)c2=O)cc1,x,x,x,x,-75,x
CCCCNC(=O)CCCCCn1c(=O)[nH]c2cc(OC)c(OC)cc2c1=O,-0.47,9%,1.5,-0.19,13,1.1
Fc1cccc(-c2cc3nc4c(c(N5CCN(c6cnccn6)CC5)n3n2)CCCC4)c1,14*,5%,2.4*,0.0026,32,0.99
CCc1c(C)c2ccc(OCC(N)=O)cc2oc1=O,-0.28,1%,3.7*,-0.44,u,1.2
Cc1ccc(OCCNS(=O)(=O)c2ccc(N3CCCC3=O)cc2)cc1C,x,x,x,x,-56,x
O=c1c2c3c(sc2nc2n1CCC2)CCC3,0.26,7%,1.1,-0.026,x,1
CC(=O)Nc1c(-c2ccc(F)cc2)nc2ccccn12,-0.59,1%,1.7,-0.23,x,1
Cn1c2c(c(=O)n(C)c1=O)C(c1ccccc1OC(F)F)C1=C(CCCC1=O)N2 (configuration not stated),-0.97,14%,4*,0.076,-66,1
CN(Cc1ccccc1)S(=O)(=O)c1ccc2c(c1)OCCO2,0.063,3%,1.1,-0.47,-58,1
O=C1NCCCC1C(=O)N1CCN(C(=O)C2CCCNC2=O)CC1 (configuration not stated),-0.39,7%,1.1,0.13,x,0.98
CCOc1ccc2[nH]c(=O)c(CN(CCO)C(=O)c3ccc(F)cc3)cc2c1,1.4,15%,3.4*,0.027,14,1.1
COc1ccc(-c2cc(C(F)(F)F)n3nc(C(=O)O)nc3n2)cc1,0.54,11%,2.9*,-0.37,x,1.1
Cc1c(NC(=O)C2CCCNC2=O)c(=O)n(-c2ccccc2)n1C (configuration not stated),0.41,4%,1.2,0.69*,0,0.98
COc1ccccc1Cn1c(=O)c2ccccc2n2c(SCC(=O)N3CCCCC3)nnc12,-0.055,4%,1.1,-0.058,x,1
N#Cc1ccccc1OCC(=O)Nc1c(C(=O)C2CC2)oc2ccccc12,-0.011,10%,2.6*,0.048,x,1
Cc1ccc2cc(CCNC(=O)CC(C)(C)C)c(=O)[nH]c2c1C,-1.4,8%,2*,-0.14,x,1.1
COc1ccc(-c2ccc(-c3nnc(-c4ccncc4)o3)cc2)cc1,0.22,9%,2.4*,0.1,x,1
Cc1cc(OCC(=O)NCc2nc(-c3ccccc3)no2)c(C)cc1Br,x,6%,1.1,x,x,1.1
COCCN(CC(=O)NCc1ccccc1)C(=O)CCC(=O)Nc1ccccn1,0.62,5%,0.98,0.44,x,0.97
CN(C)c1ccc(-c2nnn(CC(=O)N3c4ccccc4CCc4ccccc43)n2)cc1,0.74,0%,2.6*,-0.46,x,1.1
COc1ccc(-c2cc(C(=O)Nc3cc(C)n(Cc4ccc(Cl)cc4)n3)no2)cc1OC,-0.64,11%,2.2*,-0.33,63,1.1
COc1ccc(-c2cc3nc(C)cc(C)n3n2)c(OC)c1,0.36,13%,3.2*,0.97,x,1.1
Cc1cc(C)c2c(n1)nn1c(C)c(CCC(=O)NCc3ccco3)c(C)nc21,0.34,10%,2.1*,0.43,x,1.1
Cn1c(=O)cc(SCC(=O)Nc2ccc3c(c2)OCO3)c2ccccc21,1.4,2%,1.1,0.009,x,1
Cc1nn2c(-c3cccc(NC(=O)CSc4nc5ccccc5o4)c3)nnc2c2ccccc12,0.85,14%,1.5,-0.95,x,1.1
COCC(=O)N(Cc1cc2cc(OC)ccc2[nH]c1=O)c1ccccc1,0.096,3%,2.7*,-0.65,-26,1
O=C(CSc1ncnc2c1oc1ccccc12)Nc1ccc2c(c1)OCCO2,-0.34,3%,1.1,0.37,73*,1.1

# Bioassay records: PubChem, several laboratories
